Results taken from the supplement of paper PMC8975748.
Where a name gives a salt, the structure may show the parent alone. ± gives the standard deviation of the averaged measurements.

What follows are compounds tested on Saccharomyces cerevisiae BY4741 SeMeCo community (assay: mean cell size (pixel area) (pixels); higher = larger cells). Settings: 10 µM; 24 h; SM minimal medium.
Method in brief: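 In this assay, mean cell pixel area per well was obtained from automated confocal images of paraformaldehyde-fixed yeast analysed in Harmony. The cells were a Saccharomyces cerevisiae BY4741 community with four plasmids, each complementing one auxotrophy and carrying a fluorescent marker, grown for 24 h in SM medium with drug at a final 10 µM in 384-well plates. Values are averaged across 3 replicates. Same SeMeCo high-content imaging drug screen: Selleck FDA-approved drugs at 10 µM, 24 h in SM medium, 384-well plates, 3 replicates.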

SMILES | mean cell size
NC(=O)CN1CCCC1=O [Piracetam] | 12.47 ± 0.028
CC(NC(C)(C)C)C(=O)c1cccc(Cl)c1 (centres undefined) [Amfebutamone (Bupropion) HCl] | 12.5 ± 0.13
COc1ccc2[nH]cc(CCN)c2c1 [5-Methoxytryptamine] | 12.18 ± 0.062
CCN1C[C@]2(OC(=O)c3ccccc3NC(C)=O)CC[C@H](OC)[C@@]34[C@@H]2C[C@@H]([C@@H]13)[C@@]1(O)C[C@H](OC)[C@H]2C[C@@H]4[C@]1(O)[C@H]2OC [Lappaconitine] | 12.4 ± 0.3
CN1C(=O)COc2c(C(=O)NC3CN4CCC3CC4)cc(Cl)cc21 (centres undefined) [Azasetron HCl] | 12 ± 0.075
C=C(C)[C@H]1Cc2c(ccc3c2O[C@@H]2COc4cc(OC)c(OC)cc4[C@@H]2C3=O)O1 [Rotenone (Barbasco)] | 12.67 ± 0.1
C[N+]12CCC(CC1)C(OC(=O)C(O)(c1ccccc1)c1ccccc1)C2 (centres undefined) [Clidinium Bromide] | 12.4 ± 0.13
CC(=O)OCC1=C(C(=O)O)N2C(=O)[C@@H](N)[C@H]2SC1 [7-Aminocephalosporanic acid] | 12.28 ± 0.11
C[N+](C)(C)CCCCCCCCCC[N+](C)(C)C [Decamethonium Bromide] | 12.47 ± 0.097
CN(C)C(=O)Oc1ccc[n+](C)c1 [Pyridostigmine Bromide] | 12.54 ± 0.1
N[C@@H]1C[C@H]1c1ccccc1 [Tranylcypromine (2-PCPA) HCl] | 12.3 ± 0.32
CC(=O)c1c(O)cc(C)oc1=O [Sodium dehydroacetate] | 12.3 ± 0.038
C[C@@H]1O[C@@H](O[C@H]2C[C@@H](O)[C@]3(CO)[C@H]4[C@H](O)C[C@]5(C)[C@@H](C6=CC(=O)OC6)CC[C@]5(O)[C@@H]4CC[C@]3(O)C2)[C@H](O)[C@H](O)[C@H]1O [Ouabain] | 12.3 ± 0.32
CCC1=C[C@H]2CN3CCc4c([nH]c5ccccc45)[C@](C(=O)OC)(C2)[C@H]13 [Catharanthine] | 12.5 ± 0.19
CC(=O)O[C@H]1C[C@@H]2CC[C@@H]3[C@H](CC[C@@]4(C)[C@H]3C[C@H]([N+]3(C)CCCCC3)[C@@H]4OC(C)=O)[C@@]2(C)C[C@@H]1[N+]1(C)CCCCC1 [Pancuronium dibromide] | 12.5 ± 0.19
COc1ccc(C=O)cc1 [p-Anisaldehyde] | 12.3 ± 0.27
CCN(C)C(=O)Oc1cccc([C@H](C)N(C)C)c1 [Rivastigmine] | 12.7 ± 0.17

SMILES | mean cell size
CN1c2ccccc2C(NCCCCCCC(=O)O)c2ccc(Cl)cc2S1(=O)=O (centres undefined) [Tianeptine sodium] | 12.6 ± 0.24
CN[C@@H]1[C@@H](O)[C@@H](O[C@@H]2[C@@H](O)[C@H](O[C@H]3O[C@H]([C@@H](C)O)[C@@H](O)[C@H](O)[C@H]3N)[C@@H](N)C[C@H]2N)OC[C@]1(C)O [Geneticin (G418 Sulfate)] | 11.99 ± 0.045
CC[C@H]1[C@@H]2C[C@H]3[C@@H]4N(C)c5ccccc5[C@]45C[C@@H]([C@@H]2[C@H]5O)N3[C@@H]1O [Ajmaline] | 12.1 ± 0.16
CCOC(=O)Nc1ccc(NCc2ccc(F)cc2)cc1N [Retigabine] | 12.58 ± 0.12
C[CH2][Hg][S]c1ccccc1C(=O)[O-].[Na+] [Thimerosal] | 12.3 ± 0.52
CN1[C@@H]2C[C@@H](OC(=O)[C@H](CO)c3ccccc3)C[C@H]1[C@@H]1O[C@@H]12 [Scopolamine HBr trihydrate] | 12.1 ± 0.18
O=C(O[C@H]1C[N+]2(CCCOc3ccccc3)CCC1CC2)C(O)(c1cccs1)c1cccs1 [Aclidinium Bromide] | 12.59 ± 0.061
Cc1cc(C(C#N)c2ccc(Cl)cc2)c(Cl)cc1NC(=O)c1cc(I)cc(I)c1O (centres undefined) [Closantel] | 12.3 ± 0.27
COC(=O)C1=CCCN(C)C1 [Arecoline HBr] | 12.4 ± 0.29
C#C[C@]1(O)C=C[C@H]2[C@@H]3CCC4=CC(=O)CC[C@@H]4[C@H]3CC[C@@]21CC [Gestodene] | 12.5 ± 0.17
O=c1[nH]c2ccccc2n1CCCN1CCC(n2c(=O)[nH]c3cc(Cl)ccc32)CC1 [Domperidone] | 12.6 ± 0.23
Nc1nc(N)nc(NC2CC2)n1 [Cyromazine] | 12.46 ± 0.1
CCCCCCCCCCCCCCCC[n+]1ccccc1 [Cetylpyridinium Chloride] | 11.2 ± 0.14
CC[C@@H](C(N)=O)N1CCCC1=O [Levetiracetam] | 12.5 ± 0.14
CCCN1C[C@H](CSC)C[C@@H]2c3cccc4[nH]cc(c34)C[C@H]21 [Pergolide Mesylate] | 12.4 ± 0.25
C=CN1CCCC1=O.II [Povidone iodine] | 12.5 ± 0.22
CCN(CC)CCOC(=O)C(O)(c1ccccc1)c1ccccc1 [Benactyzine hydrochloride] | 12.4 ± 0.051
